# In all, about 33,000 sequences were measured (“E-score (-0.5 to 0.5)”: median about -0.0059, highest 2% from about 0.26 on). Many of the other results were omitted from the sample, so the highest values are more common in it than they were.
# Molecular target: T1, Cin5 (UniProt P40917)
# T1 sequence: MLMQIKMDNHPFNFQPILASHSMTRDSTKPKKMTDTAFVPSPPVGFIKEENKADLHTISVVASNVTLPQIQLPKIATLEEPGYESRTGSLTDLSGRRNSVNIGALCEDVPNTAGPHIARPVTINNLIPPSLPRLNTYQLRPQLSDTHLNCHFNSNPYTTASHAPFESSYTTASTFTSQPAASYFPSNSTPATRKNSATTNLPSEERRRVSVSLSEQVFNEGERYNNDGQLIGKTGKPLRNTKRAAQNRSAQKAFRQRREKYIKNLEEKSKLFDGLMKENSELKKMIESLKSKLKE
# Test: PBM E-score (8-mer binding enrichment) (E-score (-0.5 to 0.5)); higher = stronger / more preferred TF binding
# Details: protein concentration: 100 nM; construct: GST-full length
# Description: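 Universal 'all 10-mer' protein binding microarrays (Agilent AMADID 015681) probed with GST-tagged S. cerevisiae TFs (full-length or DBD) made by in vitro transcription/translation (PURExpress), about 100-200 nM. Bound TF was detected with fluorescent anti-GST. Each ungapped 8-mer (which stands for itself and its reverse complement) is scored by the PBM enrichment score (E-score), a modified Wilcoxon-Mann-Whitney statistic from -0.5 to +0.5, computed with the Universal PBM Analysis Suite. Scale: above 0.35 generally sequence-specific binding.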
row,Sequence,PBM E-score
1,TTAATCAA,0.166
2,GTAACGGA,0.252
3,GAAGCAGC,-0.162
4,GGTATCAC,0.0115
5,ATGTAATA,0.361
6,ACAGCCAG,-0.0281
7,CTAAGAAA,-0.0357
8,CAATCAAA,0.151
9,ACTGATAC,-0.00272
10,AGACACCT,-0.048
11,TCACCGGA,0.0333
12,GCGCATAA,0.187
13,ACGCAGCC,-0.0404
14,GGTGAACC,-0.108
15,ACTAGCAA,0.00926
16,AATTACCA,0.187
17,CAATCGCA,0.13
18,CCGTAAGC,0.332
19,TACATTAA,0.262
20,CTATATTA,0.325
21,CTTATGAA,0.0936
22,CAGATTCC,-0.0124
23,AGCAATTC,0.0771
24,GCATTAAA,0.0586
25,CTCAGGGA,-0.0496

row,Sequence,PBM E-score
1,ATGGTAGG,-0.0925
2,ACCATCGG,-0.108
3,GGCAACCA,-0.0499
4,GGTATAAA,0.154
5,AAATTACG,0.171
6,CCACGCAG,-0.0201
7,CTTGTTTC,0.0494
8,ATGTATTC,0.104
9,CAATATTC,0.102
10,ATTACTAC,0.145
11,CACTGCCA,-0.0785
12,CCATATGA,-0.0136
13,CGTGGAAG,0.129
14,ATATTTTC,0.31
15,AGATGATG,0.27
16,GAGACGAA,0.0297
17,AAGCCAAT,0.122
18,ACAACCAG,-0.00422
19,AGACAATC,0.112
20,ATTGCTGA,0.115
21,AGGGTGCA,-0.148
22,GGAGCTAC,-0.236
23,CAAGGTGA,-0.0314
24,ATATCGCG,0.301
25,CGGGGAAG,-0.0981

row,Sequence,PBM E-score
1,AATCAAAT,0.176
2,ATATAACA,0.284
3,AGGTAAGC,0.321
4,AACATTAT,0.261
5,ATATTTGC,0.209
6,CTTGATTA,0.222
7,CAGCCGCC,-0.0669
8,AGAACCTG,-0.127
9,CATAGCCC,-0.222
10,ATGTAAGC,0.431
11,CTCTTGGC,-0.112
12,AGGCTATA,-0.161
13,AAGATGGA,0.109
14,ATTAGTAC,0.173
15,ATAATTTC,0.136
16,GAGCCGGA,-0.178
17,CCACTTAA,0.0597
18,ATTACAAA,0.306
19,GTACGTAA,0.397
20,ATATCGAC,0.249
21,ACTGATTA,0.249
22,AACTAATA,0.378
23,GCAAGGAA,-0.0209
24,CCATCATC,0.0863
25,AACAATTG,0.0983

row,Sequence,PBM E-score
1,CCGCCACG,-0.222
2,CACGTCGC,-0.119
3,CGCGTATC,0.06
4,GGGAAATA,0.0795
5,ACCAATTG,-0.0132
6,ATGCTTCG,-0.0239
7,GTTACCTA,0.131
8,CATTATTA,0.223
9,CATTATCC,0.276
10,GGCTTACA,0.332
11,CCTTGCAC,-0.0869
12,CTGGCTCA,0.0435
13,GAAGCGAA,-0.0046
14,AATGCAAA,0.275
15,AGGTAATC,0.313
16,CATAAGCA,0.336
17,AACCCTAT,0.107
18,CTAATTAC,0.24
19,ACCAAACG,-0.038
20,CTTACCTC,-0.0461
21,GCACTTTA,-0.0367
22,TCAGTGGA,-0.093
23,ACGTAAGT,0.25
24,CTCCCTTC,-0.312
25,CAACGACC,-0.0159

row,Sequence,PBM E-score
1,CAGTAATC,0.15
2,GTTATTAA,0.214
3,AACAATAA,0.257
4,ATTGAATC,-0.0743
5,TATAACAA,0.295
6,AACTCGGC,0.121
7,ATGCTTGG,-0.0358
8,CTATAACA,-0.122
9,AGTATAAA,0.282
10,AATACTGT,0.258
11,CGGAATCA,0.27
12,TTACGCAA,0.306
13,CTATTGAG,0.144
14,GATGAGTA,0.152
15,ATTACGGG,0.103
16,CTAAATTA,0.258
17,CAGCTATC,-0.0573
18,GTGACGTA,0.204
19,CAAGCACG,-0.0414
20,ATTATACA,0.123
21,TCGAAGAA,0.014
22,CTAGTAAA,0.165
23,ACGTGGAA,-0.00812
24,AGTATAAC,-0.129
25,CTTATGTC,0.219

row,Sequence,PBM E-score
1,TATCGTAA,0.28
2,ACATAAAG,0.00631
3,GAGGCGAC,-0.213
4,GATTACTA,0.387
5,CATGTTGA,0.293
6,ACGTAAGA,0.347
7,GGTAAGGA,-0.153
8,AAGTTGTC,0.127
9,GGAACCCA,-0.0933
10,AAGCTTAT,0.231
11,CGGCAGTC,0.0575
12,GTTGAGTA,0.0846
13,AAAAAATA,0.213
14,CCACGTAA,0.165
15,ATACTAAA,0.265
16,CCATCATA,0.05
17,AATAATTC,0.261
18,CCCAAGGC,-0.0737
19,ATTAGTAG,0.0962
20,CAAATTAA,0.191
21,ACATGTAG,0.278
22,CTGCAGTC,-0.165
23,ACATTAAA,0.152
24,ATATAAAC,0.255
25,GGCCAACA,-0.0942

row,Sequence,PBM E-score
1,ACGCGCGC,0.158
2,CACGGAAA,0.224
3,ATATTTTA,0.201
4,CGCTTAGA,-0.0919
5,GTGAGGAA,-0.138
6,ACTAAACC,-0.0367
7,AATCGCTG,-0.0284
8,GATAAGCA,0.275
9,TATACTGA,0.274
10,ATAATATC,0.221
11,TCGTAAGA,-0.00999
12,ATAGCTAA,0.0506
13,CTATATAG,0.103
14,AGCTTCGG,-0.187
15,CCCGAGTA,0.15
16,GCGATAGA,0.0484
17,CTGGGACC,-0.316
18,GACTCTCC,-0.189
19,CTTACCTA,0.32
20,AGCCCCAG,-0.0735
21,GCTAATAC,0.153
22,ATAGTAAC,0.182
23,TTAGCTAA,0.343
24,GGGGCACC,-0.367
25,CATAACAA,0.252

# Source: the supplement of paper PMC3334620
